A selection: hits, their analogues and other compounds. The true share with any hit is near 3.3%.
ERa coact inh: ERα–SRC-1 coactivator interaction inhibitors, primary screen, biochemical, TR-FRET, ERα LBD, estradiol-bound. Estrogen receptor (Homo sapiens), P03372. TR-FRET ER-alpha LBD / SRC-1 peptide. inhibition, % at 25.6 µM. 1.7% of 86,000 active; in the data active = inhibition above about 50%;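 also: 0% = receptor plus peptide control and 100% = peptide only without receptor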
ERb SRC1 inh: inhibitors of ERβ-SRC1 coactivator interaction, primary screen, biochemical, TR-FRET, ERβ LBD, SRC-1 peptide | TR-FRET ER-beta LBD / SRC1-Cy5 peptide binding; receptor agonist-loaded with 1 µM estradiol | inhibition, % at 25.6 µM | 1.3% of 86,000 active | AID 633, 2007;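 active = compounds whose percent inhibition of the receptor-coactivator binding signal exceeds about 50% in the single-dose screen, limit read from the data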;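 also: 0% = receptor plus peptide wells without compound and 100% = peptide-only wells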
Smad3 FoxH1 inh: Smad3/FoxH1 peptide binding inhibitors, primary screen, biochemical, TR-FRET. Mothers against decapentaplegic homolog 3 (Homo sapiens), P84022. TR-FRET Smad3/Dy647-FoxH1 peptide binding, europium anti-His. inhibition, % at 25 µM. AID 630, 2007. 0.29% of 88,000 active;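 active = compounds that reduce the energy-transfer binding signal between the protein and its labelled peptide by more than half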;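 also: 0% = Smad3 plus labelled peptide maximal FRET and 100% = peptide-only background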
Target sequence (P84022 whole entry, looked up): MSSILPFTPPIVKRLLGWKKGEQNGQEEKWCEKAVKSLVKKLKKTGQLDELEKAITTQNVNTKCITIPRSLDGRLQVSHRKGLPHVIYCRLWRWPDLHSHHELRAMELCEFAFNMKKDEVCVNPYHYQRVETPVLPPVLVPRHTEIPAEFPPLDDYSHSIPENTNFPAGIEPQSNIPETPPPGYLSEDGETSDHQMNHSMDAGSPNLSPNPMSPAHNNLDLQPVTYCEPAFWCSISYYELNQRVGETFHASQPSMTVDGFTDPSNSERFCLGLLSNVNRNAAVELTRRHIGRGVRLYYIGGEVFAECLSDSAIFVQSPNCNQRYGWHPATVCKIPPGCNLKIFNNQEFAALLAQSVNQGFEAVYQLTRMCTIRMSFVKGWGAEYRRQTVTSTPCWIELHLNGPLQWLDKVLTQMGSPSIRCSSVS
ERa SRC1 pot: enhancers of ERα–SRC-1 coactivator binding, primary screen, biochemical, TR-FRET, ERα LBD, low estradiol; Estrogen receptor (Homo sapiens), P03372; TR-FRET ERalpha-LBD/SRC-Cy5 coactivator binding, 2 h; 100 = basal binding, no effect; coactivator binding (% of control), % at 25.6 µM; 1.3% of 86,000 active; AID 639, 2007; in the data active = activity above about 200%;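 also: binding measured in presence of low estradiol as agonist stimulus; 0% = peptide alone without receptor and 100% = receptor with peptide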
FAK inh: FAK kinase inhibitors, primary screen, biochemical; biochemical FAK kinase activity assay; AID 727, 2007; inhibition, %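 (tested at 7 µM)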; 0.84% of 97,000 active; in the data active = inhibition above about 19%;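 also: 0% = DMSO and 100% = reference compound high control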
* = called active by the depositor; nt = no result shown; [ ] = remark or other dose.

SMILES | ERa coact inh | ERb SRC1 inh | Smad3 FoxH1 inh | ERa SRC1 pot | FAK inh
Cc1ccc(NC(=O)CSc2nnnn2-c2ccc3c(c2)OCO3)cc1C | 56.1*[fluorescence artefact?] | 37.9 | 1.5 | 330.2* | 3.3
C[C@@H](N1CCOCC1)[C@@](O)(c1ccccc1)c1ccccn1 | nt | nt | 10.3 | nt | nt
CN(C)CC/C=C1/c2ccccc2Sc2c(O)cc(Cl)cc21 | -2.1 | -10.1 | 3.3 | 90.5 | 40.2*
COc1ccc(OCc2nnc(SCC(=O)O)n2N)cc1 | -28.6 | -24.2 | 4.4 | 109.9 | -5.9
COc1ccccc1NCCC(=O)OCC(=O)NCc1ccco1 | 77.4*[fluorescence artefact?] | 61.3*[fluorescence artefact?] | 18.6 | 30.4 | 18.2
CCCSc1nc2c(cnn2-c2ccc(C)c(C)c2)c(=O)[nH]1 | 50.1*[fluorescence artefact?] | 53.9*[fluorescence artefact?] | 4.4 | 244.1*[fluorescence artefact?] | -1.2
CCOC(=O)c1cc2c(N)c(C(=O)c3cc(C#N)c(SC)nc3C)sc2nc1C | 68.7*[fluorescence artefact?] | 31.5 | -6.2 | 173.6 | 3.8
CN1CCN(C(=O)CN(Cc2ccccc2)S(C)(=O)=O)CC1 | 5.8 | 2.8 | 1.6 | 112.8 | 1.0
O=C(CSc1nnc(-c2ccccc2)n1Cc1ccccc1)N1CCOCC1 | -40.8 | -38.1 | 7.1 | 107.2 | -2.5
CCCN1Cc2cccc(C(=O)Nc3ccc(N4CCN(CC)CC4)cc3)c2C1=O | 15.6 | 15.7 | 5.3 | 85.4 | nt
Cn1c(SCC(=O)Nc2sc3c(c2C#N)CCC3)nnc1C1COc2ccccc2O1 (stereo not given) | 65.6*[fluorescence artefact?] | 40.8 | -4.8 | 68.8 | 2.0
Cc1cc2cc(CNC(=O)c3cccs3)ccc2n1C | 74.8*[fluorescence artefact?] | 46.8 | 12.1 | 64.6 | nt
O=C(OCn1nnc2ccccc2c1=O)c1cn(-c2ccccc2)nc1-c1cccnc1 | 67.7* | 43.0 | 4.0 | 120.6 | 6.1
CCCOc1ccc2c3c(c(=O)oc2c1OCCC)CCCC3 | -1.8 | 10.2 | 4.1 | 76.0 | -2.7
CC1(C)C(=O)C2(CCCC2)C(=O)OC1c1ccco1 (stereo not given) | -1.3 | -8.7 | 5.9 | 102.5 | 1.0
Cc1nc(SCC(=O)c2ccccc2)c(C#N)c(-c2ccco2)c1C(=O)NCc1ccco1 | 18.1 | 18.7 | 3.1 | 235.7* | nt
O=C(Nc1cccc(-c2cnc3ccccc3n2)c1)c1ccco1 | -21.2 | -14.4 | 5.6 | 106.8 | 5.4
COc1ccc(-c2cc(-c3ccc(OC)cc3)c(C#N)c(SC)n2)cc1 | 36.0 | 38.6 | -68.0 | 457.8*[fluorescence artefact?] | -0.9
CC1Cc2ccccc2N1C(=O)CSc1nnc(NC(=O)Cc2cccs2)s1 (stereo not given) | 61.7* | 47.2 | 10.6 | 56.3 | 7.2
N#Cc1ccsc1NC(=O)CN1CCCCCC1 | nt | nt | nt | nt | -1.1
O=c1cc(CSc2nc3cc(Cl)ccc3o2)nc2sccn12 | 4.5 | 1.3 | 7.1 | 106.8 | 2.9
CC1=C(C)/C(=N\OS(=O)(=O)c2ccccc2)C=CC1=O | 7.7 | 4.1 | 8.2 | 90.0 | -1.6
Cc1ccc2c(c1)c(=O)c1c3n2CCN(C(=O)CCl)C3CC1 (stereo not given) | 82.7*[fluorescence artefact?] | 72.3* | 9.3 | 29.4 | 11.8
COc1ccccc1-c1cc(C(=O)NC(C)c2ccccc2)no1 (stereo not given) | -8.8 | -22.6 | 2.0 | 276.4*[fluorescence artefact?] | 1.1
CC(c1ccccc1)N1CCn2c(nc3cc(NC(=O)NC4CCCCC4)ccc32)C1 (stereo not given) | 5.7 | -0.7 | 6.2 | 97.3 | 6.5
SMILES | ERa coact inh | ERb SRC1 inh | Smad3 FoxH1 inh | ERa SRC1 pot | FAK inh
CC(=O)c1cccc(S(=O)(=O)N2CCN(c3nc4cc(C)cc(C)c4cc3C#N)CC2)c1 | 39.5 | 58.5*[fluorescence artefact?] | -11.8 | 182.6 | -5.3
CCOc1cccc(-c2nnc3sc(-c4cccs4)nn23)c1 | 13.2 | 14.2 | -40.0 | 193.3 | nt
CCNc1nc(CC)nc2c1oc1ccccc12 | -18.7 | -13.4 | 5.4 | 96.4 | 5.5
C=CCn1c(=O)c(C(=O)Nc2nnc(C)s2)c(O)c2ccccc21 | 0.6 | 1.0 | 36.5 | 98.0 | nt
O=c1c2ccccc2nc2n1CC/C2=C\c1ccccc1[N+](=O)[O-] | nt | nt | nt | nt | 3.0
COc1ccc(S(=O)(=O)N(C)CC(=O)NCc2ccco2)cc1 | 7.1 | 7.0 | 7.4 | 85.6 | 2.2
COc1cc(C(Nc2ccccn2)c2ccc3ccc(C)nc3c2O)cc(OC)c1O (stereo not given) | 64.0*[fluorescence artefact?] | 65.2* | 5.4 | 178.9 | -0.8

Source: PubChem BioAssay (several laboratories)
